In PubChem BioAssay AID1159580 (chemical genetic matrix, 2015):
The whole screen tested about 5,500 compounds, of which about 2,000 (36%) were called active. Inconclusive results (about 18%) are left out. No stated cut-off is given here; in the data, active means normalized growth mostly below about 0.91 (no sharp cut-off); inconclusive means no clear call, values can overlap the other calls; inactive means mostly above about 0.92. Some of the results follow.

Assay: chemical genetic growth profiling, strain panel (AID 1159580);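 further: tested at 20 µM; growth read once vehicle control cultures reached saturation at 30 °C; 1 = growth at the plate median or of vehicle wells; lower values mean less growth of the strain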
Conditions: S. cerevisiae deletion strains, growth OD

Measured: normalized growth

CSc1nc(N)c2ncn([C@@H]3O[C@H](COP(=O)(O)OP(=O)(O)O)[C@H](O)C3O)c2n1 (stereo partly drawn)
inactive: locus YAL013W, strain DEP1, hits give low values 1.01 | locus YAL040C, strain CLN3, hits give low values 1.01 | locus YCL061C, strain MRC1 (second series), hits give low values 1.01 | locus YDR363W, strain ESC2, hits give low values 1.04 | locus YER002W, strain NOP16, hits give low values 1 | locus YJR075W, strain HOC1, hits give low values 1.03 | locus YNL153C, strain GIM3, hits give low values 1.03 | locus YNL175C, strain NOP13, hits give low values 1.02 | locus YNL197C, strain WHI3, hits give low values 0.99 | locus YNL224C, strain SQS1, hits give low values 0.998 | locus YOR083W, strain WHI5 (second series), hits give low values 1.02 | locus YPL055C, strain LGE1, hits give low values 1.02 | locus YPL241C, strain CIN2, hits give low values 1
